Test results published in ChEMBL document CHEMBL3988442, “University of Dundee, Small-Polar-MMV Screening Library” (2021).
Screen size: about 66,000 compounds; about 960 (1.5%) showed an effect of 50% or more. The sample as a whole holds a higher share of strong results than the screen did.

System: Trypanosoma brucei
Test: Trypanosoma brucei 72 hour study
Format: functional, organism-based
Design: scale not given: in the data most compounds retested in dose-response had high values

CC(=O)Nc1ccc(CCC2(NC(=O)C3CC3)CCCCC2)cn1
Percent Effect (30.3 µM, […]): 1.37%

CN(C)C[C@@H]1CCC[C@@H]2CN(c3nccc(C(F)(F)F)n3)C[C@@H]21.O=C(O)C(F)(F)F
Percent Effect (30.3 µM, […]): 99.5%

CO[C@H]1CCN(c2nnc(C)s2)C[C@@H]1Cc1ccccc1.O=C(O)C(F)(F)F
Percent Effect (30.3 µM, […]): 12.72%

c1coc(-c2nc3c(c(NCc4n[nH]c5c4CCC5)n2)CCNCC3)c1
Percent Effect (30 µM, 30.03 µM): -54.29%

CN(C)C(=O)N[C@H]1CN(Cc2ccc3c(c2)OCO3)[C@@H]2CCCO[C@H]12.O=C(O)C(F)(F)F
Percent Effect (30.3 µM, […]): -7.695%

Cc1c(-c2cc(C(F)(F)F)nc(N3CCC(N)CC3)n2)cnn1C
Percent Effect (30.3 µM, […]): 47.45%

Cc1cc(C)n(-c2nc(C(=O)NCCN3CCC(C)CC3)cs2)n1
Percent Effect (30.3 µM, […]): 41.67%

COc1cccc(-c2noc(C3CCN(Cc4cn(C)nc4C)C3)n2)c1 (centres undefined)
Percent Effect (30 µM, 30.03 µM): 63.09%

CN(c1ncc(C(=O)NCc2ccccc2)c(N)n1)C1CCCCC1
Percent Effect (30.3 µM, […]): 91.96%

Cc1nc(CN2C(=O)C[C@@H]3[C@@H]2CCN3S(C)(=O)=O)cs1
Percent Effect (30 µM, 30.03 µM): -13.69%

O=C(c1nc(-c2ccc3cc[nH]c3c2)no1)N1CCCC1
Percent Effect (30 µM, 30.03 µM): 53.89%

Fc1cccc(-c2nccnc2C2CCCNC2)c1 (centres undefined)
Percent Effect (30.3 µM, […]): -21.91%

O=C(CO)N1CCC(CCc2ccnc(Nc3cnccn3)c2)CC1
Percent Effect (30.3 µM, […]): 12.44%

CCN1CCC2(CC1)CC(NCc1cccc(C)n1)c1ccccc1O2.O=C(O)C(F)(F)F.O=C(O)C(F)(F)F.O=C(O)C(F)(F)F (centres undefined)
Percent Effect (30 µM, 30.03 µM): -8.099%

Cl.Cn1cc(CN(Cc2ccccc2)Cc2ccccn2)cn1
Percent Effect (30.3 µM, […]): -17.42%

Cc1cc(C)c(CNC(=O)NCc2ccc(F)cc2)c(=O)[nH]1
Percent Effect (30.3 µM, […]): -10.32%

Clc1ccc(C2NCCc3cc4c(cc32)OCCO4)cc1 (centres undefined)
Percent Effect (30.3 µM, […]): -20.9%

Cc1csc2c(N3CCNC(C(=O)Nc4ccc(F)cc4)C3)ncnc12 (centres undefined)
Percent Effect (30 µM, 30.03 µM): 72.13%

FC1(F)CCN(Cc2ccccn2)CC12CCN(c1cnccn1)C2.O=C(O)C(F)(F)F.O=C(O)C(F)(F)F.O=C(O)C(F)(F)F (centres undefined)
Percent Effect (30.3 µM, […]): -80.37%

CC(C)(C)CN1CC(O)CN(C(=O)c2cccc(C(F)(F)F)c2)CC1=O (centres undefined)
Percent Effect (30.3 µM, […]): -4.351%

FC1(F)CCN(Cc2ccncc2)CC12CCN(c1cccnc1)C2.O=C(O)C(F)(F)F.O=C(O)C(F)(F)F.O=C(O)C(F)(F)F (centres undefined)
Percent Effect (30.3 µM, […]): -14.72%

O=C(O)C(F)(F)F.O=C(c1ccsc1)N1CCC2(CCN(Cc3ccccn3)C2=O)C1 (centres undefined)
Percent Effect (30 µM, 30.03 µM): -3.251%

CC(C)N1CCN(C(=O)c2csc3nc(-c4ccc(Cl)cc4)cn23)CC1
Percent Effect (30 µM, 30.03 µM): -14.99%

O=C(C1CCCC1)N1CCC2(CC1)COCCN2CC1CC1.O=C(O)C(F)(F)F
Percent Effect (30.3 µM, […]): -13.33%

CCN(CC)c1ccc(CNC(=O)N2CCC(C#N)CC2)cc1
Percent Effect (30 µM, 30.03 µM): 36.77%

COc1ccccc1CN1CCCCC1c1n[nH]cc1-c1cc(C)no1.Cl (centres undefined)
Percent Effect (30.3 µM, […]): 99.66%

CC(C)CCN1C2(CCN(Cc3nccs3)C2)c2ccccc2S1(=O)=O.O=C(O)C(F)(F)F (centres undefined)
Percent Effect (30.3 µM, […]): 91.13%

COCc1cc(CNC(=O)c2cc(NC(C)=O)ccc2Cl)n[nH]1
Percent Effect (30 µM, 30.03 µM): -15.93%

c1ccc(N2CCC(c3ccncc3)CC2)cc1
Percent Effect (30.3 µM, […]): 0.5256%

CCOCC1CN(C(=O)c2cnoc2C)Cc2cnn(C)c21.O=C(O)C(F)(F)F (centres undefined)
Percent Effect (30.3 µM, […]): -5.791%

Cl.c1ncc(-c2ccc(C3CNCCO3)nc2)cn1 (centres undefined)
Percent Effect (30.3 µM, […]): -18.07%

Cc1nc(C)c(C(=O)N2CCc3nc4c(C)csc4c(=O)n3CC2)s1.Cl
Percent Effect (30.3 µM, […]): -52.81%

CCOc1ccc([C@@H]2N[C@H](c3nccs3)Cc3ccsc32)cc1OC
Percent Effect (30.3 µM, […]): 10.72%

CCc1c(C)nc(-n2nc(C3CC3)cc2NC(C)=O)[nH]c1=O
Percent Effect (30 µM, 30.03 µM): -1.646%

CCc1ccc(CN2CCCCC2c2n[nH]cc2-c2cc(C)no2)cc1.Cl (centres undefined)
Percent Effect (30.3 µM, […]): 53.31%

CCn1cnnc1CN(C)Cc1nc(-c2cc(OC)ccc2F)oc1C
Percent Effect (30 µM, 30.03 µM): -24.61%

Cc1cccc(CN2CCc3cc(C(=O)O)c(N(C)C)nc3CC2)n1.O=C(O)C(F)(F)F.O=C(O)C(F)(F)F
Percent Effect (30.3 µM, […]): -4.937%

O=C(Cc1ccc(F)c(F)c1)NC1COc2ccccc2C1=O (centres undefined)
Percent Effect (30.3 µM, […]): 53.93%

CCCn1c(=O)n(CCC(=O)N(C)Cc2ccc(C)o2)c2ccccc21
Percent Effect (30 µM, 30.03 µM): -21.38%

Cc1ccc(C)c(NC(=O)N2C[C@H](N(C)C)C[C@H]2CO)c1
Percent Effect (30 µM, 30.03 µM): -61.25%

CC(C)C[C@H](NC(=O)Cn1ccc2c(Cl)cccc21)C(=O)O
Percent Effect (30 µM, 30.03 µM): -31.2%

CC(C)(C)C1CC(=O)Nc2c1cnn2Cc1ccco1 (centres undefined)
Percent Effect (30 µM, 30.03 µM): 53.72%

CCCc1nnc(NCCc2noc(C3CCCC3)n2)o1
Percent Effect (30 µM, 30.03 µM): -39.45%

CCc1noc(CNCCn2cc(C)cn2)n1
Percent Effect (30.3 µM, […]): -10.46%

CCOCC(=O)N1C[C@@H]2COC[C@]2(c2nc(C)no2)C1
Percent Effect (30.3 µM, […]): -76.29%

CCN1CCN2CCCN(S(=O)(=O)c3ccc(C)cc3C)C2C1=O (centres undefined)
Percent Effect (30.3 µM, […]): 8.732%

Cc1nc(CCN)cc(N2CCC(O)(c3ccccc3)C2)n1 (centres undefined)
Percent Effect (30 µM, 30.03 µM): -28.3%

CCc1nc2ccccc2c(=O)n1CC1(O)CCN(C(=O)C2CC2)CC1.Cl
Percent Effect (30.3 µM, […]): 5.264%

CCN(CC)CCCNc1nccc(-c2cn(C)nc2C)n1
Percent Effect (30.3 µM, […]): 0.2363%

CN(Cc1cccnc1)[C@@H]1CN(C(=O)NC2CC2)[C@@H]2CCCO[C@H]12.O=C(O)C(F)(F)F.O=C(O)C(F)(F)F
Percent Effect (30.3 µM, […]): -11.25%

CCN(CC)C1COc2c(cc(Br)c(C)c2Br)C1=O (centres undefined)
Percent Effect (30.3 µM, […]): 52.72%

C/N=C1\c2cc3cc(OC)ccc3n2CCN1Cc1ccccc1.O=C(O)C(F)(F)F
Percent Effect (30 µM, 30.03 µM): 28.46%

CCC1(CO)CCCN(Cc2nccn2Cc2ccccc2)C1 (centres undefined)
Percent Effect (30 µM, 30.03 µM): -5.033%

COC(=O)c1ccc2c(-c3ccnc(N[C@@H](C)CO)n3)c[nH]c2c1
Percent Effect (30.3 µM, […]): 47.11%

CCOC(=O)C1(CCOC)CCCN(Cc2nccn2CC)C1 (centres undefined)
Percent Effect (30.3 µM, […]): -20.23%

Cc1nn(C)c2c(=O)n(CC(=O)NCC3CCCO3)ccc12 (centres undefined)
Percent Effect (30 µM, 30.03 µM): -1.766%

COc1ccc(C2CN(c3nc(C)cc(C)n3)CCN2C(C)=O)cc1 (centres undefined)
Percent Effect (30.3 µM, […]): 9.247%

COCC(=O)NCc1cnc(C)nc1-c1cn(C)c2ccc(OC)cc12
Percent Effect (30.3 µM, […]): -5.457%

COCCNC(=O)c1cc2c(c3ccccc3n2C)n1C(=O)N(C)C
Percent Effect (30 µM, 30.03 µM): 28.71%

Cc1cc(C(F)(F)F)nn1CC(C)C(=O)Nc1cccnc1 (centres undefined)
Percent Effect (30.3 µM, […]): -4.531%

CN(C)c1nc(N)nc(CN2CCCC2c2cccs2)n1 (centres undefined)
Percent Effect (30 µM, 30.03 µM): -6.91%

Cc1nc(C)c(C(=O)N2Cc3ccccc3OCC2CN(C)C)o1.Cl.Cl (centres undefined)
Percent Effect (30.3 µM, […]): -20.04%

Cc1cc(CN2CCC(CNS(=O)(=O)c3ccc(C)s3)CC2)c(C)o1
Percent Effect (30.3 µM, […]): -7.383%

OC1(c2ccccc2F)CCN(Cc2ccccc2N2CCCC2)CC1
Percent Effect (30.3 µM, […]): 56.26%

O=C(Cc1cccc(F)c1F)NC1COc2ccccc2C1=O (centres undefined)
Percent Effect (30.3 µM, […]): -49.3%

C1CC(N2C[C@@H]3COC[C@]3(COCC3CCOCC3)C2)C1.O=C(O)C(F)(F)F
Percent Effect (30.3 µM, […]): -71.78%

Cc1cccnc1NC(=O)C(C)Cn1nc(C(F)(F)F)cc1C (centres undefined)
Percent Effect (30 µM, 30.03 µM): 53.66%

Cc1ccc(CN(Cc2cccnc2)C2CC(C)(C)NC(C)(C)C2)s1.O=C(O)CC(O)(CC(=O)O)C(=O)O
Percent Effect (30.3 µM, […]): 78.89%

COc1ccc(C2(NCc3c(C)nc4c(C)cccn34)CCCC2)cc1.O=C(O)CC(O)(CC(=O)O)C(=O)O
Percent Effect (30.3 µM, […]): -8.607%

CN(C)[C@@H]1CN(Cc2ccccc2O)C[C@H]1c1cn(C)c2ccccc12.Cl
Percent Effect (30.3 µM, […]): 100%

CC1=C[C@@H](CN2CCN(C)CC2)[C@H](C(C)C)C[C@H]1Cc1nnc(C)o1
Percent Effect (30 µM, 30.03 µM): 28.22%

CCS(=O)(=O)N1CCCC(Cc2cnccn2)C1 (centres undefined)
Percent Effect (30.3 µM, […]): -26.51%

O=C(Cc1ccccc1F)N1CCCCC1c1ccn2ccnc2n1 (centres undefined)
Percent Effect (30.3 µM, […]): -17.08%

CCn1ccnc1C1CCN(Cc2cccc(Cl)c2)CC1
Percent Effect (30 µM, 30.03 µM): -40.4%

COc1ccccc1CC1CCCN(CC(N)=O)C1 (centres undefined)
Percent Effect (30 µM, 30.03 µM): -11.23%

O=C(NCC1OCCc2cn(CC3CCOCC3)nc21)c1ccsc1.O=C(O)C(F)(F)F (centres undefined)
Percent Effect (30 µM, 30.03 µM): -82.86%

Cc1nc[nH]c1CN1CCN(C(=O)CN2CCCC2)[C@H]2CS(=O)(=O)C[C@H]21
Percent Effect (30 µM, 30.03 µM): 8.106%

CN(C)C[C@@H]1C[C@@H]2CN(Cc3nccn3C)CC[C@@H]2N1CC1CC1
Percent Effect (30.3 µM, […]): -12.03%

O=C(O)C1CCCN1c1nc(-c2ccc(Cl)cc2)cc(C(F)(F)F)n1 (centres undefined)
Percent Effect (30 µM, 30.03 µM): -38.97%

O=C(O)C(F)(F)F.O=C(c1ncccn1)N1C[C@H]2CCC[C@@]2(COCc2ccncc2)C1
Percent Effect (30 µM, 30.03 µM): 14.62%

CCCNC(=O)c1cc2c(s1)CCN2C(=O)c1ccccc1
Percent Effect (30.3 µM, […]): -5.969%

Cc1nc(NC(=O)C2CCCN(C(=O)C3CC3)C2)sc1C (centres undefined)
Percent Effect (30 µM, 30.03 µM): -11.09%

O=C(c1cc(=O)n(-c2ccccc2)[nH]1)N1CCOC(C(F)(F)F)C1 (centres undefined)
Percent Effect (30 µM, 30.03 µM): 25.14%

COCCN1CC[C@H](OC)[C@@H]1Cc1ccccc1.O=C(O)C(F)(F)F
Percent Effect (30 µM, 30.03 µM): -24.73%

O=C(NCCN1CCCCC1)c1nc(-c2ccc3cc[nH]c3c2)no1
Percent Effect (30 µM, 30.03 µM): 29.87%

Cn1cc(CN2CCC(F)(F)C3(CCN(c4ncc(F)cn4)C3)C2)cn1.O=C(O)C(F)(F)F (centres undefined)
Percent Effect (30.3 µM, […]): -7.399%

COCCn1cc(NC(=O)NCC(c2cccc(F)c2)N(C)C)cn1 (centres undefined)
Percent Effect (30.3 µM, […]): 9.218%

O=C(CN1C[C@H]2C[C@H](OCc3ccccc3)C[C@H]2C1)N1CCOCC1
Percent Effect (30.3 µM, […]): -15.88%

C1CC(N2Cc3nnn(CC4CC4)c3C(COCC3CC3)C2)C1.O=C(O)C(F)(F)F (centres undefined)
Percent Effect (30.3 µM, […]): -49.13%
